Assay outcomes deposited in PubChem by several laboratories.
This is a sample that favours compounds with a hit; in the whole collection about 2.2% have one here.
TWEAK Fn14 block = inhibitors of TWEAK-Fn14 signaling, primary screen, luciferase reporter cells, uHTS | inhibition, % at 10 µM | 2% of 360,000 active | TWEAK-stimulated Fn14 reporter cells, luciferase luminescence, 8 h | AID 1159606, 2016; in the data active means inhibition above about 50%
HSP90 inh = HSP90 inhibitors, primary screen, cell lysate, luminescence | 0.91% of 290,000 active | Rabbit reticulocyte lysate, luciferase refolding luminescence, 3 h | inhibition, % at 5.6 µM | AID 1789, 2009 | Heat shock protein HSP 90 (rabbit reticulocyte lysate; luciferase refolding);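 active means inhibition above the screen-wide mean plus 3 SD, computed separately per campaign, cut at about 16% in these data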;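 further: inhibitors lower the luminescence because luciferase stays unfolded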
LGR2 inh = inhibitors of bursicon-induced LGR2 CRE-luciferase signal, primary screen, cell-based, HEK293, CRE-luciferase reporter, bursicon stimulation | bursicon-stimulated, 4 h | 0.35% of 380,000 active | inhibition, % at 9.99 µM | Drosophila bursicon receptor LGR2 (rickets);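 active means drop in luminescence signal, shown as inhibition above about 50% in the replicate tests, limit read from the data, passing the limit was not always enough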;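 further: agonist challenge used bursicon conditioned medium at about half maximal strength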
TROY NFkB inh = inhibitors of TROY-driven NF-kB signaling, primary screen, Q293 LMP1-TROYcd cells, NF-kB luciferase, uHTS; Q293 LMP1-TROYcd NF-kB luciferase reporter, 4 h; inhibition, % at 10 µM; 0.98% of 360,000 active;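 active means compounds whose plate-normalised and pattern-corrected inhibition of the luciferase reporter signal at the single screening dose is 50% or more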
Hits are given with their value; 0 = inactive; - = no result given.

SMILES	TWEAK Fn14 block	HSP90 inh	LGR2 inh	TROY NFkB inh
C#CCN(C[C@@H]1[C@@H](OC(=O)NC2CC2)[C@@H](OC(=O)NC2CC2)CN(C(=O)OC(C)C)N1C(=O)OC(C)C)S(=O)(=O)c1ccc(C)cc1	0	-	0	0
CCCCN(C)C(=S)Nc1ccc2nc(N3CCN(CC)CC3)cc(C)c2c1	0	0	0	62
O=C(Nc1nc2c(F)cc(F)cc2s1)C1CCN(C(=O)c2ccc(F)cc2)CC1	0	-	0	0
CCCC(=O)Nc1ccc2c(c1)OC[C@@H](C)N(Cc1ccccc1F)C[C@H](C)[C@H](OC)CN(C)C2=O	-	-	0	-
O=S1(=O)C=C(Sc2nc3cc(Cl)ccc3o2)c2ccccc21	64.0	0	-	0
C[C@H](CO)N1C[C@H](C)[C@H](CN(C)C(=O)Nc2ccc(F)cc2)OCCCC[C@H](C)Oc2ccc(NC(=O)NC3CCCCC3)cc2C1=O	-	-	72	-
CCOC(=O)N(C)C[C@H]1OCc2ccccc2-c2ccccc2C(=O)N([C@@H](C)CO)C[C@@H]1C	-	-	0	-
O=C(NCc1ccccn1)[C@@H]1[C@@H](CO)[C@@H]2Cn3c(cccc3=O)[C@H]1N2CC1CCCCC1	-	-	0	-
C#CCN(C[C@@H]1[C@@H](OC(=O)Nc2cccs2)[C@@H](OC(=O)Nc2cccs2)Cn2c(=O)ccc(=O)n21)S(=O)(=O)c1ccc(C)cc1	108	-	0	73
CCCNC(=O)Nc1ccc2c(c1)C(=O)N(C)C[C@H](OC)[C@H](C)CN(Cc1ccccc1)[C@H](C)CO2	-	-	0	-
CCc1ccc(OCc2nc(-c3ccccn3)no2)c(Br)c1	59.2	0	-	0
Cc1ccc(Cc2c(-c3ccco3)nc3c4ccccc4ccn23)cc1	81	-	0	0
O=c1cccc2c1c1cc[nH]c3ccc(=O)n2c31	54	-	0	0
COC(=O)c1ccc(NC(=O)Nc2ccc3c(c2)OCO3)cc1	0	0	0	0
COc1ccc(/C=C2\COc3ccccc3C2=O)cc1OC	54	0	0	0
C[C@@H]1CN([C@H](C)CO)C(=O)c2cc(-c3ccncc3)cnc2O[C@H]1CN(C)C(=O)c1ccncc1	-	-	0	-
COc1ccc(-c2cnc(C(O)c3ccc(-c4ccccc4)cc3)[nH]2)cc1 (stereo not drawn)	0	-	0	0
O=C(Nc1nc(-c2ccc(Oc3ccccc3)cc2)cs1)C1=COCCO1	62	0	0	0
COc1ccc2[nH]cc(C(=O)CCl)c2c1	57	0	0	0
O=C(NC12CC3CC(CC(C3)C1)C2)c1ccc(-c2cccc(Cl)c2)o1	68	17	0	73
COc1ccc(C(=O)Cn2c(NCCCO)nc3ccccc32)cc1	0	-	0	0
COc1cc(/C=C2\COC/C(=C\c3cc(OC)c(OC)c(OC)c3)C2=O)cc(OC)c1OC	102	0	-	78
CO[C@H]1CC[C@H]2CCN(C)C(=O)[C@H](C)[C@H](OC)CN(C)C(=O)c3cc(C#N)ccc3OC[C@@H]1O2	-	-	0	-
COC(=O)c1cccc(NC(=O)c2ccc3c(c2)C(=O)N(CC2CCCO2)C3=O)c1 (stereo not drawn)	0	0	-	0
Cc1cc(=O)n(CCCc2ccccc2)[nH]1	0	-	0	0
SMILES	TWEAK Fn14 block	HSP90 inh	LGR2 inh	TROY NFkB inh
C[C@@H](O)C#Cc1ccc([C@@H]2[C@@H](CO)N3CCCCN(S(=O)(=O)c4ccccc4)C[C@@H]23)cc1	-	-	0	-
Cc1nc(NC(=O)CC(C)C)sc1-c1csc(Nc2ccc(Cl)cc2)n1	0	0	0	0
COCC(=O)N1[C@@H]2CN(C(=O)Nc3ccccc3Cl)c3ccccc3[C@@H]2[C@@H]1CO	-	-	0	-
Cc1cc(C)n(CC(=O)N/N=C/c2cccs2)n1	104.8	0	0	0
CC(OC(=O)/C=C/c1ccc2ccccc2n1)C(=O)Nc1ccc(S(N)(=O)=O)cc1 (stereo not drawn)	58	-	0	0
O=S(=O)(Nc1nc2ccccc2nc1N1CCc2ccccc2C1)c1ccc(Cl)cc1	72	0	0	0
O=C(Nc1ccccc1)c1cccc(NC(=O)c2ccco2)c1	101	-	0	0
C[C@H](CO)N1C[C@H](C)[C@@H](CN(C)Cc2ccc3c(c2)OCO3)OCCCC[C@H](C)Oc2ccc(NC(=O)Nc3cccc4ccccc34)cc2C1=O	-	-	0	-
Cc1nc(Sc2ccccc2)c(C#N)c(C)c1[N+](=O)[O-]	0	0	0	0
O=[N+]([O-])c1ccc(NN=Cc2cccc(O)c2)nc1	0	-	0	0
CCCCCCc1cc2cc(C(=O)Nc3ccc(OC)cc3)c(=O)oc2cc1O	0	0	0	0
CN(C)c1cccc2c(S(=O)(=O)Nc3ccccn3)cccc12	83.6	0	-	62.3
Cc1nccn1CC(=O)N/N=C/c1cccs1	73.8	0	0	0
